miR-122 inh = miR-122 sensor activation; actives 0.14% (n = 340,000); activation, % at 12.5 µM; Huh7 psiCHECK-miR122 Renilla luciferase sensor, 48 h;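 active means mean activation of 30% or more, with every replicate also reaching 30%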;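 further: 0% = median of neutral control wells and 100% = median of positive control wells; higher luciferase signal means stronger suppression of miR-122 activity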
* = called active by the depositor. Only a selection was taken, and hits are over-represented in it overall.

SMILES | miR-122 inh
CCCN1C[C@@H](C)[C@H](OC)CN(C)C(=O)c2ccc(NS(C)(=O)=O)cc2OC[C@@H]1C | -1
C[C@@H]1CN([C@@H](C)CO)C(=O)c2cc(-c3ccc(F)cc3)cnc2O[C@H]1CN(C)Cc1ccc(C(=O)O)cc1 | 5
CN1C(=O)c2cc(NC(=O)c3cccc(F)c3)ccc2OC[C@@H]2O[C@@H](CC(=O)O)CC[C@@H]21 | 87*
CC(C)NC(=O)N(C)C[C@@H]1Oc2cc(-c3ccccc3)ccc2S(=O)(=O)N([C@@H](C)CO)C[C@H]1C | -5
CN1C(=O)c2cc(NC(=O)Cc3ccccc3)ccc2OC[C@@H]2O[C@H](CC(=O)NCC3CC3)CC[C@@H]21 | -233
C[C@H]1CN([C@@H](C)CO)C(=O)c2cc(C#CC3(O)CCCC3)cnc2O[C@@H]1CN(C)C(=O)C1CCCCC1 | 2
Cc1nn(Cc2ccccc2Cl)c2sc(C(=O)OC3CCCC3=O)cc12 (stereo not given) | 36*
O=C(COc1cccc2ccccc12)Nc1nc2ccccc2[nH]1 | 32*
C[C@H](CO)N1C[C@H](C)[C@@H](CN(C)C(=O)Nc2ccc(F)cc2)Oc2ncc(-c3cccnc3)cc2C1=O | 0
C[C@@H]1CN([C@H](C)CO)C(=O)c2cc(-c3ccc(F)cc3)cnc2O[C@H]1CN(C)C(=O)c1ccccn1 | 6
CO[C@@H]1CN(C)C(=O)c2cc(NS(=O)(=O)c3ccccc3)ccc2OC[C@H](C)N(C)C[C@H]1C | 1
CCCNC(=O)N(C)C[C@H]1Oc2ncc(/C=C/c3ccccc3)cc2C(=O)N([C@@H](C)CO)C[C@@H]1C | 0
Oc1ccccc1/C=N/Nc1nc2ccccc2o1 | 48*
C[C@@H]1CN([C@H](C)CO)C(=O)c2cc(-c3ccncc3)cnc2O[C@@H]1CN(C)C(=O)c1ccccc1F | 7
C[C@H](CO)N1C[C@H](C)[C@@H](CN(C)C(=O)C2CCOCC2)Oc2ncc(-c3cccc(F)c3)cc2C1=O | -5
C[C@@H]1CN([C@@H](C)CO)C(=O)c2cc(Br)cnc2O[C@H]1CN(C)Cc1cccc(F)c1 | 3
O=C1NC(=O)/C(=C\c2ccccc2OCc2ccc([N+](=O)[O-])cc2)N1 | 37*
C/C=C/c1ccc2c(c1)O[C@H](CN(C)C(=O)CC1CC1)[C@H](C)CN([C@@H](C)CO)S2(=O)=O | -6
CCC(=O)N1C[C@@H](C)[C@H](OC)CN(C)C(=O)c2ccc(NS(C)(=O)=O)cc2OC[C@H]1C | -2
O=C(CCCCCN1C(=O)c2ccccc2C1=O)NCc1ccccn1 | 35*
COc1ccccc1CNS(=O)(=O)c1ccc(-c2cc(C)no2)cc1 | -95
Cc1ccc(-n2c(Cc3ccccc3)n[nH]c2=S)cc1 | 41*
C[C@@H]1CN([C@@H](C)CO)S(=O)(=O)c2ccc(C#Cc3ccccc3)cc2O[C@H]1CN(C)C(=O)Nc1ccccc1 | 0
CNC[C@H]1Oc2cc(C#CC(C)C)ccc2S(=O)(=O)N([C@@H](C)CO)C[C@@H]1C | -7
C[C@H]1CN([C@@H](C)CO)C(=O)c2cc(C#Cc3ccccn3)cnc2O[C@H]1CN(C)C(=O)c1cnccn1 | -2
SMILES | miR-122 inh
Cc1ccc(S(=O)(=O)N(C)C[C@@H]2Oc3cc(C#CC4CCCC4)ccc3S(=O)(=O)N([C@@H](C)CO)C[C@@H]2C)cc1 | -29
C[C@@H]1CN([C@@H](C)CO)C(=O)c2cc(C#CCN(C)C)cnc2O[C@H]1CN(C)C(=O)Cc1ccncc1 | 3
C[C@H]1CN([C@@H](C)CO)C(=O)c2cc(-c3cccc(F)c3)cnc2O[C@H]1CN(C)Cc1ccncc1 | 3
Cc1nn(Cc2ccc(Cl)c(Cl)c2)c(C)c1NC(=O)c1sc2ccccc2c1Cl | 32*
CCC(=O)N(C)C[C@H]1Oc2cc(C#Cc3cccnc3)ccc2S(=O)(=O)N([C@@H](C)CO)C[C@H]1C | -16
C[C@H]1CN([C@@H](C)CO)S(=O)(=O)c2ccc(C#Cc3ccccc3)cc2O[C@@H]1CN(C)C(=O)Nc1ccccc1 | -29
C[C@H](CO)N1C[C@H](C)[C@@H](CN(C)C(=O)Cc2ccccn2)Oc2ncc(/C=C/c3ccccc3)cc2C1=O | 5
CCC(=O)N(C)C[C@H]1Oc2cc(-c3cccnc3)ccc2S(=O)(=O)N([C@@H](C)CO)C[C@H]1C | 2
C[C@H]1CN([C@@H](C)CO)S(=O)(=O)c2ccc(C3=CCCCC3)cc2O[C@@H]1CN(C)S(C)(=O)=O | -10
CCCC#Cc1cnc2c(c1)C(=O)N([C@@H](C)CO)C[C@H](C)[C@@H](CN(C)C(=O)Cc1ccccc1)O2 | -6
Cc1noc(C)c1NC(=O)N(C)C[C@H]1Oc2cc(C#CCC(C)C)ccc2S(=O)(=O)N([C@@H](C)CO)C[C@@H]1C | -37
C[C@@H]1CN([C@H](C)CO)C(=O)c2cc(C#CC3(O)CCCC3)cnc2O[C@@H]1CN(C)Cc1cncnc1 | 2
C[C@@H]1CN([C@@H](C)CO)S(=O)(=O)c2ccc(-c3ccc(C(=O)N(C)C)cc3)cc2O[C@@H]1CN(C)C(=O)C1CCC1 | 40*
COc1cccc(C#Cc2ccc3c(c2)O[C@H](CN(C)C(=O)CN2CCOCC2)[C@H](C)CN([C@@H](C)CO)S3(=O)=O)c1 | -28
C[C@@H]1CN([C@@H](C)CO)C(=O)c2cc(-c3ccc(C(=O)N(C)C)cc3)cnc2O[C@H]1CN(C)C(=O)c1cccnc1 | -1
CO[C@@H]1CN(C)C(=O)c2cc(NC(=O)Cc3ccccc3)ccc2OC[C@@H](C)N(C)C[C@@H]1C | 2
COC(=O)C[C@H]1CC[C@@H]2[C@@H](COc3ccc(NC(=O)c4cnccn4)cc3C(=O)N2C)O1 | 37*
CCC(=O)Nc1ccc2c(c1)C(=O)N(C)C[C@H](OC)[C@@H](C)CN(C(C)=O)[C@@H](C)CO2 | -3
C[C@@H]1CN([C@H](C)CO)S(=O)(=O)c2ccc(-c3ccccc3)cc2O[C@H]1CN(C)Cc1cccnc1 | -17
O=S(=O)(Nc1cccc2ncccc12)c1cccs1 | -234
CCOC(=O)c1ccc(-n2ccnc2)c(NC(=O)c2cccc(Br)c2)c1 | -128
CC(C)CC#Cc1cnc2c(c1)C(=O)N([C@@H](C)CO)C[C@@H](C)[C@H](CN(C)Cc1ccc(F)cc1)O2 | 6
COCC(=O)N(C)C[C@@H]1Oc2ncc(C#Cc3ccccc3OC)cc2C(=O)N([C@@H](C)CO)C[C@@H]1C | 6
C[C@H](CO)N1C[C@H](C)[C@@H](CN(C)CC2CCCCC2)Oc2c(NC(=O)c3ccncc3)cccc2C1=O | -127
C[C@@H]1CN([C@@H](C)CO)C(=O)c2cc(-c3cccc(F)c3)cnc2O[C@H]1CN(C)CC1CCCC1 | 10
C[C@@H]1CN([C@@H](C)CO)C(=O)Cc2cc(NC(=O)c3ccncc3)ccc2O[C@H]1CN(C)Cc1ccc(-c2ccccc2)cc1 | 32*
C[C@H](CO)N1C[C@H](C)[C@H](CN(C)S(=O)(=O)c2cn(C)cn2)Oc2ncc(-c3cccc(C(F)(F)F)c3)cc2C1=O | 4
C[C@H]1CN([C@@H](C)CO)S(=O)(=O)c2ccc(-c3cccc(C#N)c3)cc2O[C@H]1CN(C)C(=O)Nc1ccccc1F | -4
COc1cccc(-c2ccc3c(c2)O[C@@H](CN(C)C(=O)C2CCCCC2)[C@H](C)CN([C@@H](C)CO)S3(=O)=O)c1 | -19
C[C@H]1CN([C@@H](C)CO)C(=O)c2cc(/C=C/c3ccccc3)cnc2O[C@@H]1CN(C)Cc1ccccc1F | 7
